Tb PYK inh: T. brucei pyruvate kinase inhibition | Q57TT1 | TbPYK enzyme, Kinase-Glo Plus ATP luminescence, 45 min | Potency, µM (highest dose often 76.8 µM), for the others: at the top dose activity, negative = inhibition, actives largely listed as inhibitors | 0.12% of 410,000 active; note: % is set by controls: 0 for no effect and ±100 for the full control effect; nearly all actives have a fitted effect of over 50% in size
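Luminescence from Kinase-Glo Plus, added after a 45-minute room-temperature reaction, served as the end-point read-out. The enzyme and substrate were preincubated with compound before ADP (130 uM final) initiated turnover. Concentration-effect curves came from normalized qHTS data.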
SARS PLP yeast: inhibitors of SARS-CoV papain-like protease in yeast; S. cerevisiae expressing SARS-CoV PLpro, growth rescue; Potency, µM (titrated, usually from 32.9 µM), without a hit: top-dose activity, positive = growth rescue, actives largely listed as activators; 0.19% of 330,000 active; calls by dose curve; note: 0% is about no effect; nearly all actives have a fitted effect of over 55% in size
RE007 growth inh: less growth of the S. pombe RE007 Vpr strain; Potency, µM (doses to about 92.2 µM), without a hit: at the top dose activity change, negative = less growth, usual class: inhibitors; 0.21% of 360,000 active; S. pombe RE007 Vpr strain, BacTiter-Glo ATP luminescence, 24 h; active = well fitted falling curve with a large enough effect; inconclusive = small, poorly fitted or top-dose-only effect; inactive = no such curve, though single readings can be large or run the other way; note: % is set by controls: 0 for no effect and ±100 for the full control effect; nearly all actives have a fitted effect of over 50% in size
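Fission yeast RE007 carrying one integrated HIV-1 vpr copy, seeded at OD 0.01 in PMG+AL medium with 23 nL pinned compound. Grown 24 h at 30 degrees; viability read by BacTiter-Glo luminescence after 5 min.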
AmpC no deterg: AmpC beta-lactamase inhibition without detergent. AmpC nitrocefin hydrolysis, absorbance 480 nm, 0.0001% Triton. AID 485341. 0.52% of 330,000 active. Potency, µM (highest dose often 57.1 µM), for the others: at the highest dose activity change, negative = inhibition, actives largely listed as inhibitors;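 note: plate controls were no compound for no effect and no enzyme for full effect; nearly all actives have a fitted effect of over 20% in size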
Target sequence (P00811 whole entry, looked up): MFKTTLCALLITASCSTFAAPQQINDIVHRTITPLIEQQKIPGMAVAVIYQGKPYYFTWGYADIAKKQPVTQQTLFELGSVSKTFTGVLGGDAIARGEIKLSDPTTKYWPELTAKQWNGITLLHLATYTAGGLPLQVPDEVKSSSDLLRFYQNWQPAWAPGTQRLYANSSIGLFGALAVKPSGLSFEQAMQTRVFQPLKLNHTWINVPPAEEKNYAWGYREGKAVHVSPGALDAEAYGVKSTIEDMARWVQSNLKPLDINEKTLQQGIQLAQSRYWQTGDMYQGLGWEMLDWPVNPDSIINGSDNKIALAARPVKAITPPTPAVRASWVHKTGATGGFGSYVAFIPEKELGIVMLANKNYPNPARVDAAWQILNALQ
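20 mM phosphate pH 7.0 + 0.01% (detergent screen) or 0.0001% Triton X-100; 5.3 nM AmpC reagent; cpd preinc 15 min RT; nitrocefin (800 uM stock) to start; A480 q20 s × 4 min; Activity was normalised to no-enzyme and no-compound control wells.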
AmpC detergent: AmpC beta-lactamase inhibition with detergent present; P00811; AmpC hydrolysis of nitrocefin, absorbance 480 nm, 0.01% Triton; Potency, µM (titrated, usually from 114 µM), for inactives: at the highest dose activity change, negative = inhibition, usual class: inhibitors; 0.041% of 370,000 active; AID 485294;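 note: 0% = no-compound wells and -100% = no-enzyme wells; nearly all actives have a fitted effect of over 25% in size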
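AmpC (5.3 nM in the dispensed reagent) in 20 mM phosphate pH 7.0 with 0.01% (detergent screen) or 0.0001% Triton X-100 was preincubated with compounds for 15 min at room temperature. Nitrocefin was then added from an 800 uM solution, and hydrolysis was followed at 480 nm.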
Sm TGR block: blocks Schistosoma mansoni thioredoxin glutathione reductase; purified TGR, DTNB reduction, TNB absorbance 405 nm; Q962Y6; Potency, µM (doses to about 114 µM), for the others: top-dose activity change, negative = inhibition, hits mostly inhibitors; 3% of 360,000 active; AID 485364; note: % is set by controls: 0 for no effect and ±100 for the full control effect; nearly all actives have a fitted effect of over 60% in size
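Kinetic colorimetric format: TGR-catalysed, NADPH-driven DTNB reduction monitored via TNB absorbance. Enzyme dispensed at 20 nM; compound exposure 15 min at room temperature before reaction start.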
Active calls of the source: *; ? = inconclusive; . = no result shown; ! = not confirmed by another sample; [ ] = remark or other dose. Compounds with a hit are over-represented: about 3.3% of the library has one in this group of screens. Unless noted, calls come from the whole dose curve; as a rule, active = well fitted curve in the direction sought with a large enough effect; inconclusive = small, poorly fitted or top-dose-only effect, or another doubt; inactive = no such curve, though single readings can be large; an effect the other way counts as inactive or inconclusive. Potency is the fitted concentration of half-maximal effect.

SMILES | Tb PYK inh | SARS PLP yeast | RE007 growth inh | AmpC no deterg | AmpC detergent | Sm TGR block
O=c1cc(N2CCN(c3ccc(F)cc3)CC2)[nH]c(=O)n1-c1cccc(Br)c1 | 1% | . | . | . | -9% | ?
Cc1cccn2c(Nc3ccc4c(c3)OCCO4)c(-c3ccc(Br)o3)nc12 | 1% | . | . | . | -4% | -21%
Cc1ccc(CN2CC[C@H]3C=CCc4cccc(c43)C2)cc1 | 0% | 1% | -18% | -11% | 3% | -24%
CCCCC(CC(O)COCCC)c1n[nH]c(=S)n1-c1ccccc1 (stereo not given) | 11µM* | 0% | 24% | 0% | -2% | 0%
O=C(NC(=S)NCCSc1ccccc1)c1cccnc1 | 11% | 10µM* | 5% | -6% | 0% | -35%
CCCSc1nnc(NC(=O)CSc2sc3c(O)cc(=O)[nH]c3c2C#N)s1 | -16% | 3% | -11% | -41% | 1% | 40µM*
COc1ccc(/C(O)=C2/C(=O)C(=O)N(CCN3CCOCC3)C2c2ccccn2)cc1OC (stereo not given) | -12% | -10% | 81% | 7% | -4% | 50µM*
CNC(=O)c1ccc(Nc2nnc(-c3ccc(C)c(S(=O)(=O)NC(C)(C)C)c3)c3ccccc23)cc1 | -2% | . | . | . | -5% | -1%
COc1ccc(-c2ccc(CCC(=O)O)n2CC(C)C)cc1 | -9% | -8% | -2% | -33% | -5% | 10µM*
Cc1cc(Nc2ccccc2C(=O)O)ccc1Cl | -6% | . | . | . | . | .
Cc1c(NC(=O)c2cc([N+](=O)[O-])ccc2N2CCOCC2)cccc1-c1nc2ccccc2o1 | 1% | . | . | . | -1% | 12%
CCOc1ccc(N2CC(NC(=O)/C=C\c3ccc4c(c3)OCO4)CC2=O)cc1 (stereo not given) | 8% | . | . | . | 2% | 2%
COc1ccccc1/C=N/N1C(=O)C(CC(=O)Nc2ccc([N+](=O)[O-])cc2OC)SC1=Nc1cccc(C)c1C (stereo not given) | . | 1% | . | -41% | 1% | .
CCOc1ccc(NC(=O)CC2SC(=O)N(c3ccccc3)C2=O)cc1 (stereo not given) | -1% | -1% | -10% | -16% | 3% | ?
CCOc1ccc(/C(C)=N/N2C(=O)C(CC(=O)Nc3ccc(OC)cc3[N+](=O)[O-])SC2=Nc2cccc(C)c2C)cc1 (stereo not given) | -13% | 2% | 15% | -24% | -2% | 18µM*
Cc1cccc(C(=O)N(c2ccccn2)C(C)c2ccco2)c1 (stereo not given) | -1% | 0% | 6% | -10%[11.4 µM] | ? | -17%
Cn1c2ccccc2c(=O)c2ccc(C#Cc3ccccn3)cc21 | -3% | -10% | -10% | -19% | ? | 32µM*
COC(=O)c1ccc(-n2c(CCC(=O)O)ccc2-c2ccc(C)cc2)cc1 | -9% | 1% | -9% | -40% | 1% | 28µM*
Cc1cccc(C)c1OCC(=O)N/N=C/C=C/c1ccco1 | 3% | -10% | -8% | -13% | 7% | 16µM*
CCCCC(=O)Nc1ccc(OCc2cc(=O)n3c(C)csc3n2)cc1 | -17% | . | . | . | 14% | -2%
Cc1ccccc1C(=O)NC(=S)NCc1cccnc1 | 4% | -1% | 8% | -6% | 0% | -25%
Cc1ccc(N2C(=O)[C@@H]3[C@H](C2=O)C2c4ccccc4C=CN2[C@@H]3C(=O)c2ccco2)cc1 (stereo not given in full) | 0% | -5% | -23% | -10% | -2% | 28µM*
COc1cc(OC)cc(C(=O)NC(=S)N(Cc2ccccc2)C(C)C)c1 | -7% | 0% | 5% | -19% | -9% | ?
Cc1cc(O)c(C(c2cccc(Cl)c2)N2CCN(c3ccccc3)CC2)c(=O)n1Cc1ccco1 (stereo not given) | -1% | . | . | . | 23% | 4µM*
O=C(OCn1ncc(Cl)c(Cl)c1=O)c1ccccc1Cl | -1% | -31% | 45µM* | -20% | ? | 7.1µM*
CC(=O)Nc1ccc(Nc2nc(Cl)nc(Nc3ccc(NC(C)=O)cc3)n2)cc1 | 3% | 0% | -14% | -4% | 0% | 35µM*
CC(C)c1ccc(NC(=O)c2cc(S(=O)(=O)N3CCCCC3)cn2C)cc1 | 2% | . | . | . | ? | -4%
CCN(CC)C(=O)Oc1ccc2c(c1)O/C(=C\c1ccco1)C2=O | -15% | -3% | -2% | -10% | -5% | 0%
CC(=O)c1ccc(NC(=S)Nc2cccc(Cl)c2C)cc1 | -1% | -1% | 2% | -20% | -11% | 35µM*
CCOc1ccc(S(=O)(=O)NCC(c2ccco2)S(=O)(=O)c2cccs2)cc1 (stereo not given) | 1% | . | . | . | 2% | 0.1µM*

Screening results: PubChem, National Center for Advancing Translational Sciences (NCATS)
